# Test results reported in PubChem BioAssay (EPA / NIEHS).
# Inconclusive results are not listed. The source made the active and inactive calls. The calls were made as follows, unless noted: active = hit-call score of the fitted dose curve at least 0.9, where 1 is the maximum; inactive = score below 0.9.
# What was measured:
# [1] = test system: SERPINA7 (gene 6906); assay: CCTE_GLTED_hTBG: CCTE's human Thyroxine-binding Globulin (TBG) Inhibition Assay, Great Lakes Toxicology and Ecology Division (GLTED) Lab (AID 2284343; active = hit-call score of the fitted dose curve at least 0.9, where 1 is the maximum;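 also: active chemicals lower fluorescence versus DMSO baseline by displacing probe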)
# Procedure, shortened: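 hTBG + test chem, 2 h; ANSA probe displacement; fluorescence readout ex380/em475; DMSO = neg ctrl/baseline; cell-free.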
# [2] = Tanguay_ZF_120hpf_MO24: Oregon State University Tanguay Lab 24 Hour Post-fertilization zebrafish Assay for Mortality (AID 2284389)
# Procedure, shortened: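 Dechorionated wild-type zebrafish embryos, 1 per well, statically exposed from 6 hpf at 28C, 0.64% DMSO final. Mortality scored as binary present/absent at 24 hpf by brightfield microscopy, relative to DMSO.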
# [3] = Tanguay_ZF_120hpf_AXIS: Oregon State University Tanguay Lab 120 Hour Post-fertilization zebrafish Assay for Axial Malformation (AID 2284398)
# Procedure, shortened: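 Dechorionated 5D wild-type zebrafish embryos exposed statically, one per well, from 6 to 120 hpf at 28C, 0.64% DMSO. Axial malformation scored as present/absent by brightfield microscopy at 120 hpf; dead embryos not scored.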
# [4] = Tanguay_ZF_120hpf_EDEM: Oregon State University Tanguay Lab 120 Hour Post-fertilization zebrafish Assay for Edema Malformation (AID 2284400)
# Procedure, shortened: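 Dechorionated Tropical 5D wild-type embryos, one per well, statically exposed from 6 to 120 hpf at 28C in 0.64% DMSO. Edema scored present/absent by brightfield microscopy at 120 hpf; dead embryos not scored; fit versus DMSO.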
# [5] = Tanguay_ZF_120hpf_ANY: Oregon State University Tanguay Lab 120 Hour Post-fertilization zebrafish Assay for Any Mortality and Malformation (AID 2284404)
# Procedure, shortened: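 Dechorionated Tropical 5D wild-type embryos, one per well from 6 hpf, static exposure in sealed, dark plates at 28C until 120 hpf, 0.64% DMSO final. Brightfield scoring of mortality and malformations as binary presence/absence, pooling 13 morphology endpoints.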
# [6] = CCTE_Padilla_ZF_Score.Craniofacial: CCTE's 144 Hour Post-fertilization zebrafish Assay Score for Craniofacial Malformation, Padilla Lab (AID 2284405)
# Procedure, shortened: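 Wild-type zebrafish embryos (with chorions), one per well in 10% Hanks', were dosed at 6–8 hpf in sealed plates and kept at 26C. They were rinsed at 5 dpf. At 6 dpf two blinded assessors scored craniofacial malformations by brightfield stereomicroscopy.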
# [7] = CCTE_Padilla_ZF_Score.Edema: CCTE's 144 Hour Post-fertilization zebrafish Assay Score for Edema Malformation, Padilla Lab (AID 2284406)
# Procedure, shortened: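 Wild-type zebrafish embryos, one per well in Hanks' solution, dosed at 6-8 hpf, sealed and reared at 26C on a 14:10 h cycle; rinsed on 5 dpf. At 6 dpf, blinded assessors scored edema by stereomicroscopy.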
# [8] = CCTE_Padilla_ZF_Score.Spine: CCTE's 144 Hour Post-fertilization zebrafish Assay Score for Spine Malformation, Padilla Lab (AID 2284407)
# Procedure, shortened: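 Wild-type zebrafish embryos, one per well in Hanks' solution, dosed at 6–8 hpf in sealed plates at 26C, 14:10 h light:dark; rinsed at 5 dpf. Two blinded assessors scored spinal defects by stereomicroscopy at 6 dpf; fitted versus DMSO.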
# [9] = CCTE_Padilla_ZF_Score.Swim_bladder: CCTE's 144 Hour Post-fertilization zebrafish Assay Score for Swim Bladder Malformation, Padilla Lab (AID 2284408)
# Procedure, shortened: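 Wild-type zebrafish embryos, one per well in 10% Hanks', dosed at 6–8 hpf, sealed, reared at 26C and rinsed at 5 dpf. Blinded assessors scored uninflated swim bladder by stereomicroscopy at 6 dpf, relative to DMSO.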
# [10] = CCTE_Mundy_HCI_iCellGluta_NOG_NeuronCount: CCTE's Neurite Outgrowth Assay in iCellGluta cells for Neuron Count, Mundy Lab (AID 2284340; active = hit-call score of the fitted dose curve at least 0.9, where 1 is the maximum;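 also: cells fixed about 48 h after compound addition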)
# Procedure, shortened: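 Neuron count read by automated high-content imaging of Hoechst 33342 and betaIII-tubulin/Alexa Fluor-488 labelling in human iPSC glutamatergic neurons. Activity fitted relative to DMSO.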
# [11] = CCTE_Mundy_HCI_iCellGluta_NOG_NeuriteCount: CCTE's Neurite Outgrowth Assay in iCellGluta cells for Neurite Count, Mundy Lab (AID 2284342; active = hit-call score of the fitted dose curve at least 0.9, where 1 is the maximum;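 also: chemical exposure about 48 hours starting 2 hours after plating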)
# [12] = Tanguay_ZF_120hpf_MORT: Oregon State University Tanguay Lab 120 Hour Post-fertilization zebrafish Assay for Mortality (AID 2284399)
# Procedure, shortened: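 Dechorionated wild-type Tropical 5D zebrafish embryos, one per well from 6 hpf, static exposure to 120 hpf at 28C in sealed dark plates, 0.64% DMSO final. Mortality scored as binary by brightfield at 24 and 120 hpf.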
# [13] = Tanguay_ZF_120hpf_TCHR: Oregon State University Tanguay Lab 120 Hour Post-fertilization zebrafish Assay for Touch Responsive (AID 2284403)
# Procedure, shortened: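 Dechorionated Tropical 5D wild-type zebrafish embryos, one per well from 6 hpf, were statically exposed to 120 hpf at 28 °C (0.64% DMSO). Touch response was scored present/absent at 120 hpf and not scored in dead larvae.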
# [14] = CCTE_Deisenroth_5AR_NBTE_acceptor: CCTE's 5alpha-reductase NanoBRET Target Engagement Assay - Autofluorescence Screen, Deisenroth Lab (AID 2284321); conditions: actives raise or lower the signal;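 also: compound fluorescence in the acceptor channel under 460 nm excitation flags autofluorescence artifacts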
# Procedure, shortened: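 Acceptor fluorescence intensity was read as an artifact-detection endpoint. Test chemicals at an assumed nominal 100 uM were excited at 460 nm across three independent runs. Activity was fitted bidirectionally against DMSO.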
# [15] = test system: SRD5A2 (gene 6716); assay: CCTE_Deisenroth_5AR_NBTE_ratio: CCTE's 5alpha-reductase NanoBRET Target Engagement Assay - Ratio, Deisenroth Lab (AID 2284322); conditions: actives raise or lower the signal
# Procedure, shortened: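 HEK293T transiently expressing SRD5A2-NanoLuc; cells exposed to chemical (8-point, 10 nM - 29.9 uM) for 5 h total, testosterone tracer added for final 2 h. NanoBRET acceptor/donor ratio (650/460 nm), bidirectional fit vs DMSO.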
# [16] = Tanguay_ZF_120hpf_DP24: Oregon State University Tanguay Lab 24 Hour Post-fertilization zebrafish Assay for Delayed Development (AID 2284390)
# Procedure, shortened: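 Dechorionated 5D wild-type zebrafish embryos exposed statically from 6 hpf, one per well, 0.64% DMSO final, 28 C, sealed and dark. Developmental progression scored at 24 hpf by brightfield as binary present/absent; dead embryos excluded.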
# [17] = Tanguay_ZF_120hpf_BRN: Oregon State University Tanguay Lab 120 Hour Post-fertilization zebrafish Assay for Brain Region Malformation (AID 2284402)
# Procedure, shortened: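 Dechorionated wild-type Tropical 5D zebrafish embryos exposed statically from 6 to 120 hpf at 28C, one per well, 0.64% DMSO final. Brain malformation scored at 120 hpf by brightfield as present/absent; dead embryos not scored.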
# [18] = TAMU_PeakParms_SingleDonor1434_Asystole: Texas A&M University (TAMU) 1.5-hr Human Induced Pluripotent Stem Cell (iPSC)-derived Cardiomyocytes Calcium (Ca+2) Flux Assay for Cardiotoxicity: Asystole (quiescence of beating) (AID 2284328; active = hit-call score of the fitted dose curve at least 0.9, where 1 is the maximum)
# Procedure, shortened: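 Donor 1434 iPSC-cardiomyocytes exposed 90 min at 37C, 5% CO2, to 0.2, 1, 10 and 100 uM in 0.5% DMSO. Ca2+ dye fluorescence gave average peak frequency; POD is EC95, a 95% beat-rate drop versus controls.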
# [19] = IUF_NPC1_cytotoxicity_72hr: Cytotoxicity Assessment at 72 hours in the Leibniz Research Institute for Environmental Medicine (IUF) Neural Progenitor Cell Proliferation Assay (NPC1) (AID 2284332; active = hit-call score of the fitted dose curve at least 0.9, where 1 is the maximum;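 also: rising LDH signal means more cytotoxicity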)
# Procedure, shortened: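 Spheres of primary human neural progenitors are plated one per well on day 0 in growth-factor medium and dosed at once. After three days at 37C, supernatant LDH is measured fluorimetrically via resazurin reduction.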
# [20] = Tanguay_ZF_120hpf_CRAN: Oregon State University Tanguay Lab 120 Hour Post-fertilization zebrafish Assay for Craniofacial Malformation (AID 2284397)
# Procedure, shortened: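 Dechorionated Tropical 5D wild-type zebrafish embryos, one per well, were statically exposed from 6 to 120 hpf at 28C in 0.64% DMSO, with 5uM trimethyltin chloride as positive control. Craniofacial malformation was scored present/absent by brightfield microscopy, relative to DMSO.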
compound,measurement,setting,value
FC(F)(F)C(F)(F)C(F)(F)C(F)(F)C(F)(F)CCI,AC50,[1],27 µM (active)
same,outcome,[2],inactive
same,outcome,[3],inactive
same,outcome,[4],inactive
same,outcome,[5],inactive
same,outcome,[6],inactive
same,AC50,[7],30.4 µM (active)
same,outcome,[8],inactive
same,AC50,[9],30.4 µM (active)
O=C(CC(=O)C(F)(F)C(F)(F)F)C(F)(F)F,outcome,[10],inactive
same,outcome,[11],inactive
same,outcome,[2],inactive
same,outcome,[3],inactive
same,outcome,[12],inactive
same,outcome,[4],inactive
same,AC50,[5],0.0499 µM (active)
same,outcome,[6],inactive
same,outcome,[7],inactive
same,outcome,[8],inactive
same,outcome,[9],inactive
C=C(C)C(=O)OCC(F)(F)C(F)(F)C(F)(F)F,outcome,[10],inactive
same,outcome,[11],inactive
same,outcome,[2],inactive
same,outcome,[3],inactive
same,outcome,[4],inactive
same,outcome,[13],inactive
same,outcome,[5],inactive
same,outcome,[6],inactive
same,outcome,[7],inactive
same,outcome,[8],inactive
same,outcome,[9],inactive
O=C(OCCOCCOCCOC(=O)c1ccccc1)c1ccccc1,outcome,[14],inactive
same,outcome,[15],inactive
COC(=O)CCC(F)(F)C(F)(F)C(F)(F)C(F)(F)F,outcome,[2],inactive
same,outcome,[16],inactive
same,outcome,[3],inactive
same,outcome,[4],inactive
same,outcome,[17],inactive
same,outcome,[5],inactive
O=S(=O)(O)c1ccc2ccccc2c1,AC50,[1],24.5 µM (active)
CC(Cc1ccc(O)c(O)c1)C(C)Cc1ccc(O)c(O)c1 (stereo unspecified),AC50,[14],50 µM (active)
same,AC50,[15],93.7 µM (active)
same,AC50,[1],7.96 µM (active)
OCCCC(F)(F)C(F)(F)C(F)(F)C(F)(F)C(F)(F)C(F)(F)C(F)(F)F,outcome,[10],inactive
same,outcome,[11],inactive
same,outcome,[2],inactive
same,outcome,[3],inactive
same,outcome,[4],inactive
same,outcome,[5],inactive
same,outcome,[6],inactive
same,AC50,[7],36.4 µM (active)
same,outcome,[8],inactive
same,AC50,[9],88.1 µM (active)
C=CC(=O)OCC(F)(F)C(F)(F)C(F)(F)C(F)(F)COC(=O)C=C,outcome,[10],inactive
same,outcome,[11],inactive
same,AC50,[1],18.2 µM (active)
same,AC50,[2],28.3 µM (active)
same,AC50,[16],28.1 µM (active)
same,outcome,[3],inactive
same,outcome,[4],inactive
same,outcome,[13],inactive
same,AC50,[5],14.2 µM (active)
same,outcome,[6],inactive
same,AC50,[7],4.88 µM (active)
same,outcome,[8],inactive
same,AC50,[9],4.37 µM (active)
OC[C@@H](O)[C@@H](O)[C@H](O)[C@@H](O)CO,outcome,[18],inactive
same,outcome,[19],inactive
FC(F)(F)C(F)(F)C(F)(F)C(F)(F)C(F)(F)C(F)(F)C(F)(F)C(F)(F)F,outcome,[10],inactive
same,outcome,[11],inactive
same,outcome,[2],inactive
same,outcome,[3],inactive
same,outcome,[4],inactive
same,outcome,[5],inactive
same,outcome,[6],inactive
same,outcome,[7],inactive
same,outcome,[8],inactive
same,outcome,[9],inactive
CC(C)(C)C(=O)CC(=O)C(F)(F)C(F)(F)C(F)(F)F,outcome,[10],inactive
same,outcome,[11],inactive
same,outcome,[2],inactive
same,outcome,[20],inactive
same,outcome,[3],inactive
same,outcome,[4],inactive
same,outcome,[17],inactive
same,outcome,[5],inactive
same,AC50,[6],30.3 µM (active)
same,AC50,[7],27.5 µM (active)
same,outcome,[8],inactive
same,AC50,[9],27 µM (active)
FC(F)(F)C(F)(F)C(F)(F)C(F)(F)C(F)(F)C(F)(F)C(F)(F)C(F)(F)CCS,AC50,[10],5 µM (active)
same,outcome,[11],inactive
same,outcome,[2],inactive
same,outcome,[20],inactive
same,outcome,[3],inactive
same,outcome,[4],inactive
same,outcome,[5],inactive
same,outcome,[6],inactive
same,outcome,[7],inactive
same,outcome,[8],inactive
same,outcome,[9],inactive
FC(F)(F)C(F)(F)C(F)(F)C(F)(F)C(F)(F)C(F)(F)CC1CO1 (stereo unspecified),outcome,[10],inactive
same,outcome,[11],inactive
same,outcome,[2],inactive
same,outcome,[3],inactive
same,outcome,[4],inactive
same,outcome,[5],inactive
same,outcome,[6],inactive
same,outcome,[7],inactive
same,outcome,[8],inactive
same,outcome,[9],inactive
OCC(F)(F)C(F)(F)C(F)(F)C(F)F,outcome,[10],inactive
same,outcome,[11],inactive
same,outcome,[2],inactive
same,outcome,[3],inactive
same,outcome,[4],inactive
same,outcome,[5],inactive
same,outcome,[6],inactive
same,outcome,[7],inactive
same,outcome,[8],inactive
same,outcome,[9],inactive
